Data: PubChem BioAssay AID1259311 (ICCB-Longwood Screening Facility, Harvard Medical School, 2017)
Where “and” joins values, the source holds several entries; their conditions need not be identical. Equal values may be shown once. In all, about 330,000 compounds went through this assay and about 1,100 (0.33%) were called active. The full list was thinned out, with actives kept by preference. Values without a mark were called inactive. Rule as the data show it: active = inhibition above about 85%; inactive = the rest.

Assay: growth inhibition of S. aureus RN4220, primary screen, OD600 (AID 1259311);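 also: plate controls were untreated cells for no effect and reference antibiotic for full effect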
Conditions: OD600, 16 h, hits give high values

Compound	inhibition
Cc1nc2c(-c3ccccc3)c(C)[nH]n2c(=O)c1Cl	5.58%
C1=CC2CCN(Cc3ccccc3)Cc3cccc(c32)C1 (stereo not drawn)	4.59%
N#CC(=C(O)c1ccco1)c1ccccn1	2.69%
O=C1CCC(O)CCN1CCC(Sc1ccccc1)c1ccccc1 (stereo not drawn)	10.9%
COc1cccc(C=NNc2cc(-n3nc(C)cc3-c3ccccc3)ncn2)c1O	99.8% (active)
COc1ccc(NC(=O)/C(Cl)=C(/Cl)S(=O)Cc2ccc(C)cc2)cn1 (stereo not drawn)	93.4% (active)
COc1ccc(C(=O)/C=C/c2cccnc2)c(OC)c1	2.36%
O=c1c2ccccc2nc(/C=C/c2ccco2)n1-c1ccccc1O	95.7% (active)
CCCOc1ccc(NC=CC(=O)C(C)(C)C)cc1	7.56%
O=C(Nc1ncc([N+](=O)[O-])s1)C1COc2ccccc2O1 (stereo not drawn)	92.1% (active)
N=C1C(c2nc3ccccc3s2)=C(O)CN1NC(=O)c1ccc([N+](=O)[O-])cc1	31.5%
O=C1C2N=NN(CC(=O)N3N=C(c4cccc5ccccc45)CC3c3ccccc3)C2C(=O)N1c1ccccc1 (stereo not drawn)	7.1%
COc1cccc(C=NNC(=O)CNC(=O)C2COc3ccccc3O2)c1O (stereo not drawn)	2.29%
CC(=NNC(=O)CNS(=O)(=O)c1ccc(C)cc1)c1cccc([N+](=O)[O-])c1	-3.24%
O=C(NN=Cc1ccc(F)cc1)c1ccc(F)cc1	4.01%
O=C(CSc1nc2ccccc2c(=O)n1-c1ccccc1F)N1CCOCC1	-0.567%
O=C(c1cccc([N+](=O)[O-])c1)N1CCN(Cc2ccccc2)CC1	2.33%
O=C(NC1CC1)C1=CC(C2CC2)CC(OCCCCO)O1 (stereo not drawn)	6.8% and 1.82%
COc1ccc(CNC(=O)CCN2C(=O)c3ccccc3C2=O)cc1	0.137%
O=S(=O)(NN=Cc1ccc(OC2CSC2)cc1)c1ccccc1	2.43%

Compound	inhibition
COc1ccccc1CN1CCN(C(c2ccccc2)c2ccccc2)CC1	-0.651%
COc1c(O)ccc(C=NNC(=O)c2ccc3c(c2)OCCO3)c1[N+](=O)[O-]	0.97%
O=C(NC(C(=O)NN=Cc1ccccn1)c1n[nH]c(=O)c2ccccc12)c1ccccc1 (stereo not drawn)	0.248%
Cc1cccc(OCC(=O)NN=Cc2ccc(N(C)C)cc2)c1	6.39%
O=C(NOCc1ccccc1)c1cccc([N+](=O)[O-])c1	4.41%
O=C(COC(=O)c1ccc(F)cc1)NCC1COc2ccccc2O1 (stereo not drawn)	-4.66%
COc1ccc2c(c1)C(=O)CC(c1ccccc1)O2 (stereo not drawn)	2.06%
Cc1c(CCO)sc[n+]1CC(=O)OC12CC3CC(CC(C3)C1)C2	4.95%
COc1cccc(C2=CC(=O)CC(c3ccc4c(c3)OCO4)C2)c1OC (stereo not drawn)	4.85%
Cc1nn(Cc2ccc(F)cc2)c(Cl)c1C=NNC(=O)c1cccnc1	4.34%
Cc1ccc(NC(=S)Nc2ccc(F)cc2)cc1	-0.939%
Cc1ccc(NCC(=O)NN=Cc2ccc([N+](=O)[O-])o2)cc1	7.24%
CC1(C)SC2C(NC(=O)COc3ccccc3)C(=O)N2C1C(=O)O (stereo not drawn)	99.8% (active)
COC(=O)C1=C(c2ccc(C(C)=O)cc2)CC2CCC1N2C(=O)NCc1ccc(F)cc1 (stereo not drawn)	1.41%
NC(=O)N1CCCC1C(=O)Nc1ccc(Cl)c(Cl)c1 (stereo not drawn)	0.288%
COc1ccccc1NC(=S)N1CCN(c2ccc(F)cc2)CC1	3.36%
CN1CCN(CCNC(=O)Nc2ccc([N+](=O)[O-])cc2)CC1	2.31%
S=c1[nH]nc(-c2cccc(Cl)c2)n1N=Cc1ccc(-c2ccccc2Br)o1	10.7%
S=c1[nH]nc(COc2ccccc2)n1N=C/C=C/c1ccccc1	7.1%
Cc1cc(=O)[nH]c(NN=Cc2ccccc2Cl)n1	2.01%

Compound	inhibition
Cc1nnc(SCC2=C(C(=O)O)N3C(=O)C(NC(=O)Cn4nc(C)c(Cl)c4C)C3SC2)s1 (stereo not drawn)	99.6% (active)
COC(=O)C1=C(C(=O)OC)C2Nc3ccccc3[C@@]23CC(C(=O)OC)N(C(=O)c2cccs2)C3=N1 (stereo partly drawn)	2.73%
CCc1ccc(C=NNc2nn[nH]n2)cc1	0.812%
CCCCN1C(=S)NCC1Cc1ccc(O)cc1 (stereo not drawn)	4.99%
CCOC(=O)C1=C(c2ccc(OC)cc2)C(=O)c2ccccc2C1=O	96.9% (active)
N#C/C(=C/c1ccc(Cl)cc1)NC(=O)c1ccccc1	-6.37%
COc1ccc(CC(O)=C(C#N)c2nc3ccccc3[nH]2)cc1OC	-2.45%
O=C(Nc1nnc(-c2ccccc2)o1)c1cc(-c2cccs2)nc2ccccc12	100% (active)
CC(Oc1ccc2ccccc2c1)C(=O)NNC(=S)NC(=O)c1ccco1 (stereo not drawn)	92.3% (active)
COc1cccc(C=NNC(=O)CSCC(=O)Nc2ccccc2)c1O	3.38%
COc1cccc(-c2nnc(NC(=O)c3ccc(S(=O)(=O)N(CC(C)C)CC(C)C)cc3)o2)c1	99.9% (active)
CCOC(=O)C1(CCOc2ccccc2)CCN(Cc2ccc(C#CCCO)cc2)CC1	5.24%
NC(COc1cc(Cl)cc(Cl)c1)=NO	1.6%
Clc1ccc(NN=Cc2cccs2)nn1	4.84%
Cn1ccc(=Nc2ccc(NC(=O)c3ccc(N=c4ccn(C)c5ccc([N+](=O)[O-])cc45)cc3)cc2)cc1	95.4% (active)
O=C(NCc1ccccc1)C1=CC(c2ccc(C(F)(F)F)cc2)CC(OCc2ccc(CO)cc2)O1 (stereo not drawn)	5.86%
O=C(NN=Cc1cccc(OCC(=O)N2CCCC2)c1)C(=O)Nc1ccccc1F	5.07%
CNC(=O)C(=NO)c1ccccc1	0.94%
